# Values without a mark were called inactive. Records with an inconclusive call do not appear. Where a call stands in place of a potency, no number is given. Calls of active or inactive are those of the source. Unless noted, calls come from the whole dose curve; as a rule, active = well fitted curve in the direction sought with a large enough effect; inconclusive = small, poorly fitted or top-dose-only effect, or another doubt; inactive = no such curve, though single readings can be large; an effect the other way counts as inactive or inconclusive.
# Columns and labels:
# [1] = target: Rap guanine nucleotide exchange factor 3 (Homo sapiens) (UniProt O95398); test: Confirmatory qHTS for antagonist of cAMP-regulated guanine nucleotide exchange factor 3 (EPAC1) (AID 1645880); conditions: EPAC1 Rap1B-BODIPY-GDP exchange, fluorescence; series mostly up to 115 µM; note: nearly all actives have a fitted effect of over 55% in size; note: potency is the fitted concentration of half-maximal effect
# Rap guanine nucleotide exchange factor 3 (Homo sapiens), sequence (O95398 whole entry, looked up): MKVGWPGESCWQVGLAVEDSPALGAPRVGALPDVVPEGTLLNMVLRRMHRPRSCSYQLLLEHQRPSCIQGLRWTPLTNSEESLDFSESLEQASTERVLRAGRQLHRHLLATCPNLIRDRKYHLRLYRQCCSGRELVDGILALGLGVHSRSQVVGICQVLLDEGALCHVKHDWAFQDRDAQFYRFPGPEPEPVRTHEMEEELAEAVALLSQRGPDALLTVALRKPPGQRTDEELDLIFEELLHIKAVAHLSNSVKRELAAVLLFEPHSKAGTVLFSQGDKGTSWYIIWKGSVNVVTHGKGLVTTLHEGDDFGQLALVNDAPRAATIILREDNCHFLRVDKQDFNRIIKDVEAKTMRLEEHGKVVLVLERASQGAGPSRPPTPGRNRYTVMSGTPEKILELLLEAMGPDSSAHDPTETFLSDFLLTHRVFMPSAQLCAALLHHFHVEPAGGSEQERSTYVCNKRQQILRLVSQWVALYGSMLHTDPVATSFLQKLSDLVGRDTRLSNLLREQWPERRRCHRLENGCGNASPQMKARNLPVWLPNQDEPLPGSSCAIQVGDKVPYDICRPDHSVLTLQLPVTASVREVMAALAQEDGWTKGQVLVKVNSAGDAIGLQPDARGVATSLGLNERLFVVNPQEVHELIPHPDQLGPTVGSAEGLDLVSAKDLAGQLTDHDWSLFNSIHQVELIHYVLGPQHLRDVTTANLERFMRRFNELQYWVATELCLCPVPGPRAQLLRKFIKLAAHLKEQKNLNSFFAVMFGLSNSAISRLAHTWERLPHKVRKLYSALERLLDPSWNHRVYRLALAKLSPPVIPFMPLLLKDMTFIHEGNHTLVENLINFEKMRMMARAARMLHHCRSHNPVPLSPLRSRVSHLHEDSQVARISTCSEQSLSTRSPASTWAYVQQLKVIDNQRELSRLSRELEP
# Summary of the method: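 Nucleotide exchange uses 100 nM EPAC1, 250 nM RAP1B-BODIPY-GDP and 50 uM GDP, with compounds in a concentration-titration series. After 5 min at room temperature, fluorescence (480 nm ex/540 nm em) is read every 5 min for 30 min. Data are normalized to control ATA and DMSO.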
# [2] = target: Rap guanine nucleotide exchange factor 3 (Homo sapiens) (UniProt O95398); test: Confirmatory qHTS for agonist of cAMP-regulated guanine nucleotide exchange factor 3 (EPAC1) (AID 1645881); conditions: EPAC1 Rap1B BODIPY-GDP exchange fluorescence; series mostly up to 154 µM; note: nearly all actives have a fitted effect of over 75% in size; note: potency is the fitted concentration of half-maximal effect;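 for activation: EPAC1 catalysed release of BODIPY-GDP from Rap1B seen as fluorescence loss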
# [3] = target: Rap guanine nucleotide exchange factor 4 (Homo sapiens) (UniProt Q8WZA2); test: Confirmatory qHTS for agonist of cAMP-regulated guanine nucleotide exchange factor 4 (EPAC2) (AID 1645884); conditions: EPAC2 GEF activity, Rap1B-BODIPY-GDP fluorescence; series mostly up to 154 µM;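 note: nucleotide exchange releases bodipy-GDP from Rap1 and this lowers its fluorescence; nearly all actives have a fitted effect of over 65% in size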; note: potency is the fitted concentration of half-maximal effect
# Rap guanine nucleotide exchange factor 4 (Homo sapiens), sequence (Q8WZA2 whole entry, looked up): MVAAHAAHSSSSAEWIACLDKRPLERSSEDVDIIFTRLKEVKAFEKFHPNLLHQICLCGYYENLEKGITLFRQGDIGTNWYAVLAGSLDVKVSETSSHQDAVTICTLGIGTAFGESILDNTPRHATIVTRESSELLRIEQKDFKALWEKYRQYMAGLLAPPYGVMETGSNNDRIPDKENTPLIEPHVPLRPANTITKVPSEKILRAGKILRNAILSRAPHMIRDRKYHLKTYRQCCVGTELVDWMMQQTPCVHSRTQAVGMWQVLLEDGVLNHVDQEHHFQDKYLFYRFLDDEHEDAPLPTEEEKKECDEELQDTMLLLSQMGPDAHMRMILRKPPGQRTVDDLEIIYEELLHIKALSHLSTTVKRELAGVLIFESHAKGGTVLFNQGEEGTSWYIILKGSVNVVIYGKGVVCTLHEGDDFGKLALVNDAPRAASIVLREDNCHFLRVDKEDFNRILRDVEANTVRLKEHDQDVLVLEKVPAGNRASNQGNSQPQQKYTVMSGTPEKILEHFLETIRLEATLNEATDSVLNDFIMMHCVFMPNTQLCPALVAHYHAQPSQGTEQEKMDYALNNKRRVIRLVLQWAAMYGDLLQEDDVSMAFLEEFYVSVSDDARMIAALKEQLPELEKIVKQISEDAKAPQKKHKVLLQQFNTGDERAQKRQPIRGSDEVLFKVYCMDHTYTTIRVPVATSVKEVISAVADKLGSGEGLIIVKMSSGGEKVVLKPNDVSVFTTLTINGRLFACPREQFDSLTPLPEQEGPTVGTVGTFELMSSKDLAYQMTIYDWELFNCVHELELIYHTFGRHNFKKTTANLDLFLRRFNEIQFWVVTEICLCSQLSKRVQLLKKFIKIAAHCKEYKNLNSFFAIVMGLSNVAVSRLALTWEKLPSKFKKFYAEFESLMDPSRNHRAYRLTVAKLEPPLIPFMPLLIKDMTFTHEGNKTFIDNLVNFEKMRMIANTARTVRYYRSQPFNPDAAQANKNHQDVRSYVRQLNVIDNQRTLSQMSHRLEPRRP
# [4] = target: Rap guanine nucleotide exchange factor 4 (Homo sapiens) (UniProt Q8WZA2); test: Confirmatory qHTS for antagonist of cAMP-regulated guanine nucleotide exchange factor 4 (EPAC2) (AID 1645885); conditions: EPAC2 Rap1B-BODIPY-GDP exchange fluorescence, biochemical; series mostly up to 114 µM; note: nearly all actives have a fitted effect of over 25% in size; note: potency is the fitted concentration of half-maximal effect
# [5] = target: Rap guanine nucleotide exchange factor 3 (Homo sapiens) (UniProt O95398); test: Counterscreen qHTS for antagonist of cAMP-regulated guanine nucleotide exchange factor 3 (EPAC1) (AID 1645888); conditions: Rap1B-BODIPY-GDP nucleotide exchange, fluorescence; series mostly up to 154 µM;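 note: fluorescence loss as bound BODIPY-GDP is released from Rap1B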
# Summary of the method: (§1)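 Measured: fluorescence of BODIPY-GDP bound to Rap1B, which falls as exchange proceeds. Conditions include 50 uM competing GDP, 5 and 30 min reads, and a later cAMP challenge for antagonist detection.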
# [6] = target: Rap guanine nucleotide exchange factor 3 (Homo sapiens) (UniProt O95398); test: Counterscreen qHTS for agonist of cAMP-regulated guanine nucleotide exchange factor 3 (EPAC1) (AID 1645889); conditions: EPAC1 Rap1B-BODIPY-GDP exchange, fluorescence; series mostly up to 154 µM; note: nearly all actives have a fitted effect of over 40% in size; note: potency is the fitted concentration of half-maximal effect
# Summary of the method: as §1
# [7] = AP1 Signaling Pathway (AID 357; active = well fitted curve in either direction with a large enough effect, not every such curve was filed as active;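 note: ME-180 reporter cells stimulated with EGF at its EC50 level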); conditions: ME-180 AP-1-bla reporter, EGF-induced, beta-lactamase ratio, 5 h; series mostly up to 17.2 µM
# Summary of the method: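 Cells are seeded overnight, exposed to compound titrations and an EC50 level of EGF for 5 hours at 37 °C, then loaded with CCF4 dye for 2.5 hours. Beta-lactamase activity under the AP-1 element is read as a blue/green ratio.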
# [8] = NFAT Signaling Pathway (AID 444; active = well fitted curve in either direction with a large enough effect, not every such curve was filed as active;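 note: carbachol stimulus at about its EC50 of 1 µM final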); conditions: Jurkat NFAT-bla M1, carbachol, beta-lactamase ratio, 5 h; at 17.2 µM (top of the series)
# Summary of the method: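 Jurkat cells carrying an NFAT-driven β-lactamase reporter and co-transfected muscarinic M1 receptor were treated with compound plus carbachol (1 uM final, an EC50 level) for 5 h at 37 °C. CCF4 loading followed for 1 h at RT; 460/530 nm ratio gave %activity.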
# [9] = Stat Signaling Pathway (AID 446; active = well fitted curve in either direction with a large enough effect, not every such curve was filed as active;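 note: ME-180 cervical cancer cells given 40 pM IL-6 alongside compound; SIE-controlled beta-lactamase reporter measured as 460/530 nm FRET emission ratio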); conditions: ME-180 SIE beta-lactamase reporter, IL-6 stimulated, 5 h; series mostly up to 17.2 µM
# Summary of the method: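 Reporter line: ME-180 cervical carcinoma, SIE-beta-lactamase. Treatment: compound with 40 pM IL-6, 5 hrs, 37 C, in low-serum OPTI-MEM with 10 mM HEPES pH 7.3. Detection: 460/530 nm fluorescence.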
# [10] = target: Glucocorticoid receptor (Homo sapiens) (UniProt P04150); test: GR-GFP Redistribution (AID 450;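 active = compounds whose dose series gives a full or clear partial fitted curve of increased nuclear translocation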; note: potency is the fitted concentration of half-maximal effect); conditions: U2OS GR-GFP nuclear translocation, laser cytometry, 2 h
# Glucocorticoid receptor (Homo sapiens), sequence (P04150 whole entry, looked up): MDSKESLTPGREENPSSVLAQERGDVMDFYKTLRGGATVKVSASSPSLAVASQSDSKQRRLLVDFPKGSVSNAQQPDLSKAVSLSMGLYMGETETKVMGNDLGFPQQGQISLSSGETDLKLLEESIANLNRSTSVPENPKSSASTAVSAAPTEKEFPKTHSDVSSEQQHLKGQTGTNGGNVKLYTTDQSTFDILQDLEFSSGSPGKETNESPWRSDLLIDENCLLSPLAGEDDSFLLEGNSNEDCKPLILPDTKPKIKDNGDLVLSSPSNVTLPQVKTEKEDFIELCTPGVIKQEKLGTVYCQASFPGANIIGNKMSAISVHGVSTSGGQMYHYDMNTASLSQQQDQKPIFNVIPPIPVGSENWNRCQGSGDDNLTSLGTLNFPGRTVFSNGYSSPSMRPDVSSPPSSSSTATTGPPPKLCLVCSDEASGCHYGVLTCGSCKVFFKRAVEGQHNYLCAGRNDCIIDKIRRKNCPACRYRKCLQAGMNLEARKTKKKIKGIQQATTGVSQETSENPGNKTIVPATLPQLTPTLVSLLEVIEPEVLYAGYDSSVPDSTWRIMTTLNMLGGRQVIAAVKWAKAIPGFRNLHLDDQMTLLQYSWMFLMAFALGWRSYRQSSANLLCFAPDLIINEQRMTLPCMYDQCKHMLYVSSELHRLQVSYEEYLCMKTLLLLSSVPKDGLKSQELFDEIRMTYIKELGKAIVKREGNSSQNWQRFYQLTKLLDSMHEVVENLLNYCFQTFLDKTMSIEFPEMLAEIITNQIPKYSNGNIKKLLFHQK
structure (smiles),measurement,setting,value
Cc1ccc(CN2CCCN(Cc3ccccc3C)S2(=O)=O)cc1,Potency,[1],inactive
same,Potency,[2],inactive
same,Potency,[3],inactive
same,Potency,[4],inactive
same,outcome,[5],inactive
same,Potency,[6],inactive
Cc1cccc(N2C(=O)NC(=O)/C(=C\c3cccn3-c3ccc(Cl)cc3)C2=O)c1,Potency,[1],47.8 µM (active)
same,Potency,[2],inactive
same,Potency,[3],inactive
same,Potency,[4],inactive
same,outcome,[5],inactive
same,Potency,[6],inactive
CCN(CC)c1ccc(N=Cc2c(O)n(-c3cc(OC)ccc3OC)c(=O)[nH]c2=O)cc1,outcome,[7],inactive
same,"activity change, negative = inhibition",[8],-6.84%
same,outcome,[9],inactive
same,Potency,[10],> 20.6 µM
same,Potency,[1],inactive
same,Potency,[2],70.8 µM (active)
same,activation,[3],"4.47% [at 17.1 µM, percent relative to cAMP agonist control]"
same,"activity change, negative = inhibition",[4],-9.2% [at 12.7 µM]
same,"activity change, negative = inhibition",[5],-4.74% [at 30.8 µM]
COc1ccc(-n2c(O)c(/C=C/C=Nc3ccccc3)c(=O)[nH]c2=O)cc1,Potency,[1],inactive
same,Potency,[2],100 µM (active)
same,Potency,[3],89.1 µM (active)
same,Potency,[4],16.9 µM (active)
same,outcome,[5],inactive
same,Potency,[6],35.5 µM (active)
COCCCn1c(N)c(C(=O)NCCC(C)C)c2nc3ccccc3nc21,Potency,[1],56.2 µM (active)
same,Potency,[2],inactive
same,activation,[3],"8.34% [at 17.1 µM, percent relative to cAMP agonist control]"
same,"activity change, negative = inhibition",[4],-14.1% [at 12.7 µM]
same,"activity change, negative = inhibition",[5],2.52% [at 30.8 µM]
CN(C)CC(C(=O)Cc1ccccc1)c1ccccc1 (centres undefined),Potency,[1],inactive
same,Potency,[2],inactive
same,Potency,[3],inactive
same,Potency,[4],inactive
same,outcome,[5],inactive
O=C1NC(=O)N(Cc2ccccc2)C(=O)/C1=C/C=C/c1ccco1,Potency,[1],44.7 µM (active)
same,Potency,[2],inactive
same,activation,[3],"4.26% [at 17.1 µM, percent relative to cAMP agonist control]"
same,"activity change, negative = inhibition",[4],-1.14% [at 12.7 µM]
same,"activity change, negative = inhibition",[5],-0.901% [at 30.8 µM]
Oc1c(Cl)cccc1Cc1cc(Cl)cc(Cl)c1O,Potency,[1],19 µM (active)
same,Potency,[2],inactive
same,Potency,[3],inactive
same,Potency,[4],inactive
same,outcome,[5],inactive
same,Potency,[6],inactive
CCCCn1c(O)c(C=NCCN2CCCCC2)c(=O)[nH]c1=O,outcome,[7],inactive
same,"activity change, negative = inhibition",[8],-9.1%
same,outcome,[9],inactive
same,Potency,[10],> 20.6 µM
same,Potency,[1],inactive
same,Potency,[2],inactive
same,Potency,[3],inactive
same,Potency,[4],75.7 µM (active)
same,outcome,[5],inactive
COc1cccc(-n2c(/C=C/c3ccc(O)c(O)c3)nc3ccccc3c2=O)c1,Potency,[1],31.6 µM (active)
same,Potency,[2],inactive
same,activation,[3],"9.04% [at 17.1 µM, percent relative to cAMP agonist control]"
same,"activity change, negative = inhibition",[4],-22.6% [at 12.7 µM]
same,"activity change, negative = inhibition",[5],2.65% [at 30.8 µM]
Cn1cc(C=C2C(=O)NC(=O)NC2=O)c2ccccc21,Potency,[1],inactive
same,Potency,[2],79.4 µM (active)
same,Potency,[3],63.1 µM (active)
same,Potency,[4],75.7 µM (active)
same,outcome,[5],inactive
same,Potency,[6],inactive
Cc1c2cnn(CC(=O)N3CCC4(CC3)OCCO4)c(=O)c2c(C)n1Cc1ccc(F)cc1,Potency,[1],inactive
same,Potency,[2],inactive
same,Potency,[3],inactive
same,Potency,[4],inactive
same,outcome,[5],inactive
COC(=O)C1=C(c2cc3ccccc3s2)C[C@@H]2CC[C@H]1N2C(=O)NC1CC1,Potency,[1],inactive
same,Potency,[2],inactive
same,Potency,[3],inactive
same,Potency,[4],inactive
same,outcome,[5],inactive
same,Potency,[6],inactive
